ERG Ets-DNA blk – inhibitors of human ERG Ets domain-DNA interaction; fluorescence polarization, His-ERG Ets domain / labelled DNA; AID 624246; Potency, µM (series often up to 76.9 µM), without a hit: top-dose FP activity, negative = inhibition, most hits filed as inhibitors; actives 0.028% (n = 370,000); active means well fitted inhibition curve with a large enough effect in the polarisation, with a control signal flat; inconclusive means small, poorly fitted or top-dose-only effect, or effect the other way, or a change in a side signal; inactive means no such curve, though single readings can be large or run the other way; the % refers to the polarisation;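 further: polarization taken with two DNA probes labelled with fluorescein and Texas red; potency means the concentration at half of the fitted maximal effect; % of control where 0% means no effect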
Target sequence (P11308 whole entry, looked up, the tested form may be a part): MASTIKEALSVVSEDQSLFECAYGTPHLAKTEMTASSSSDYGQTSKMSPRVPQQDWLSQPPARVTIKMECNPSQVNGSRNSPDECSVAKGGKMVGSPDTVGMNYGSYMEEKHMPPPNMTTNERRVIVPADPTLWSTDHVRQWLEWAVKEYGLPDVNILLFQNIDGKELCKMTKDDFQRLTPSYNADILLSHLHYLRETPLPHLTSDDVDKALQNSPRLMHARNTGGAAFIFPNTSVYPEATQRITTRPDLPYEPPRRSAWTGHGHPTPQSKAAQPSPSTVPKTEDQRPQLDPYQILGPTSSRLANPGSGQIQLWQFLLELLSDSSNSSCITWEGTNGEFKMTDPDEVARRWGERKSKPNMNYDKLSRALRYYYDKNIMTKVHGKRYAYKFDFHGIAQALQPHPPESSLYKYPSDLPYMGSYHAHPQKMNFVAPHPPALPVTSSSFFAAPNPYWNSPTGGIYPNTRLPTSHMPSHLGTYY
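His-tagged ERG Ets domain (1 uM in the protein solution; 300mM KCl, 50mM Tris-HCl, 1mM EDTA, 1mM DTT, pH 7.5) received compound, then a probe mix of 5 nM fluorescein-DNA and 100nM Texas-615-DNA. Fluorescence polarization was read for both dyes.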
LDHA block – LDHA (human) enzyme inhibition | P00338 | actives 0.15% (n = 480,000) | activity change, % (values are at about 110 or 230 µM) | purified LDHA, NADH/diaphorase-resazurin fluorescence; active compounds read low; in the data active means activity change below about -30%; inconclusive means mostly about -25% to -30%;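 further: plate controls were DMSO wells for no effect and wells without enzyme for full effect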
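Human LDH5 at 2 nM final in Tris HCl pH 7.4 with 0.06 mM NADH and 0.2 mM pyruvate, reacted 5 minutes at room temperature. Remaining NADH coupled via diaphorase/resazurin; resorufin fluorescence read at 0 and 20 minutes, normalized to enzyme-free and DMSO wells.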
A549 tox – A549 cytotoxicity, counter-screen for Nrf2 inhibitors. Potency, µM (titrated, usually from 46 µM), without a hit: at the highest dose activity change, negative = cytotoxicity, usual class: inhibitors. actives 0.16% (n = 390,000). A549 ARE-Fluc cells, CellTiter-Fluor viability, 18-24 h; further: potency means the concentration at half of the fitted maximal effect; on the % scale 0 is the no-effect control and ±100 the full control effect
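Cytotoxicity counterscreen: CellTiter-Fluor fluorescence was measured in A549 ARE_Fluc cells after 18-24 h of compound exposure in a concentration series. The subsequent BugLite luminescent read reports ARE-luciferase activity.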
Nrf2 block – Nrf2 pathway inhibition. actives 2.1% (n = 360,000). A549 ARE-Fluc reporter, luciferase luminescence, 18-24 h. Potency, µM (doses to about 46 µM), for the others: top-dose activity change, negative = inhibition, hits mostly inhibitors; further: potency means the concentration at half of the fitted maximal effect; on the % scale 0 is the no-effect control and ±100 the full control effect; nearly all actives have a fitted effect of over 60% in size
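A549 ARE_Fluc cells, 5000/well, 5% FBS OPTI-MEM; compounds in dose-response, 18-24 h at 37 °C/5% CO2; CellTiter-Fluor viability read (Ex 405/Em 525), then BugLite luciferase luminescence = Nrf2 activity.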
Nrf2 ARE act – activators of Nrf2 (ARE) signaling; AREc32 ARE-luciferase reporter (MCF7-derived line), luminescence, 24 h; AID 624171; Potency, µM (series often up to 46.1 µM), for inactives: at the top dose activation, hits mostly activators; actives 0.31% (n = 410,000); further: potency means the concentration at half of the fitted maximal effect; % of control where 0% means no effect; nearly all actives have a fitted effect of over 65% in size
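Each well held 1000 AREc32 cells, which were incubated with compound for 24 hr at 37 deg C after overnight attachment, and ARE reporter activity was quantified by firefly luciferase luminescence.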
12-LOX inh – inhibitors of human 12S-lipoxygenase ALOX12; Potency, µM (titrated, usually from 108 µM), inactives show at the highest dose activity change, negative = inhibition, most hits filed as inhibitors; AID 1671190; actives 1.1% (n = 580,000); purified 12hLO, xylenol orange hydroperoxide absorbance; P18054; further: potency means the concentration at half of the fitted maximal effect; on the % scale 0 is the no-effect control and ±100 the full control effect
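Purified human 12hLO (150 nM final) in 25 mM Hepes, 0.01% Triton X-100, pH 7.0 was preincubated 15 min at room temperature with compound. Then 40 uM arachidonic acid was added, 30 min. Hydroperoxide was read by Fe-XO absorbance ratio 573/405 nm.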
An asterisk follows results filed as active; ? = inconclusive; · = no result shown. This is a sample that favours compounds with a hit; in the whole collection about 2.7% have one here. Unless noted, the call rests on the fitted dose curve; in most records, active means well fitted curve in the direction sought with a large enough effect; inconclusive means small, poorly fitted or top-dose-only effect, or another doubt; inactive means no such curve, though single readings can be large; an effect the other way counts as inactive or inconclusive.

SMILES	ERG Ets-DNA blk	LDHA block	A549 tox	Nrf2 block	Nrf2 ARE act	12-LOX inh
O=C(Nc1ccc(-c2ccc(Cl)cc2)cc1)c1ccncc1	·	-11.2	·	·	·	7.08µM*
Cc1cc(O)c(N)c(C)c1Cl	6.6%	18.8	-3.6%	1.9%	?	15.8µM*
CCc1ccc(NC(=O)Cc2nc(-c3cc(C)n(-c4cc(C)on4)c3C)cs2)cc1	·	5.2	·	·	·	?
Cc1cc(Cl)ccc1N=c1ssnc1Cl	-7.8%	-6.7	-11.3%	?	4.6%	?
Nc1nccnc1C(=O)NCc1ccc(C(F)(F)F)cc1	·	10.2	·	·	·	?
CCCCOc1ccc(NC(=O)Cc2ccc(OC)cc2)c2cccnc12	·	34.8	·	·	·	?
CN(CC(=O)Nc1ccccc1Cl)C(=O)c1ccc(Cl)c(S(=O)(=O)N2CCCCCC2)c1	-10.2%	1.3	-11.3%	?	-0.7%	-15.2%
CCCCNc1c(-c2ccc(OC)c(Sc3ccc(OC)cc3)c2)nc2cnccn12	7.3%	-6.9	-5.3%	?	-0.5%	-4.0%
N#Cc1c(-c2ccco2)cc(-c2ccc(F)cc2)nc1N	0.9%	9.8	7.9%	·	1µM*	5.62µM*
COc1cc(OC)c(NC(=O)COCc2cc(-c3cccs3)on2)cc1Cl	-0.4%	-3.0	2.3%	0.4%	?	-22.7%
CSc1ccc(CCNc2ncnc3onc(C)c23)cc1	0.4%	3.1	4.1%	7.31µM*	2.0%	0.0%
Cc1ccccc1N(CC(=O)NC1CCCC1)C(=O)c1oc(C(C)(C)C)cc1C	·	-4.2	-9.8%	?	-0.2%	·
CC(NC(=O)Cc1c(Cl)cccc1Cl)c1ccccn1 (stereo not drawn)	·	-5.6	·	·	·	?
COCCn1ccc2ccc(C(=O)NC3CCCc4c3[nH]c3ccccc43)cc21 (stereo not drawn)	·	·	·	·	·	39.8µM*
Cc1cc(SCC(=O)NC(C)C(C)C)nc2c(C)cccc12 (stereo not drawn)	·	-0.3	·	·	·	-26.4%
Cc1nc(N2CCCCC2)ncc1-c1cc(=O)[nH]c(N2CCc3ccccc3C2)n1	·	-0.5	·	·	·	-1.3%
Cc1ccc(-c2nc(=Nc3c(C)cc(C)cc3C)sn2-c2ccccc2)cc1	·	-5.4	-29.9%	23.1µM*	·	·
Cc1ccc(C=NNC(=O)c2cc(-c3cccnc3)nc3ccccc23)o1	-0.3%	-3.8	-8.3%	?	2.0%	10µM*
CCCNc1nc2c(c(=O)n(C)c(=O)n2C)n1Cc1ccc(F)cc1	1.2%	-2.6	-15.6%	14.6µM*	0.5%	-5.0%
CN(c1cccc(NC(=O)c2ccc(Cl)c(S(=O)(=O)Nc3ccccc3)c2)c1)S(C)(=O)=O	-0.6%	-4.0	-21.1%	20.6µM*	3.4%	-8.7%
Cc1nc2nc(N)nn2c(C)c1CC(=O)NC(C)C1CC1 (stereo not drawn)	·	-8.5	·	·	·	-39.1%
Cc1ccc(S(=O)(=O)c2nc(S(C)(=O)=O)sc2N2CCC(O)CC2)cc1	-0.9%	-9.8	0.1%	-4.1%	8.91µM*	9.9%
CSc1ccc(-c2nc(CSCC(=O)NCc3ccc4c(c3)OCO4)c(C)o2)cc1	·	7.1	·	·	·	?
CCOC(=O)c1c(C)nc2c(c1-c1cc(OC)ccc1OC)C(=O)c1ccccc1-2	-10.3%	0.0	-5.8%	1.0%	2.1%	0.3%
COC1=C(C)C(=O)C2=C(C1=O)C1C3CC4=C(C(=O)C(OC)=C(C)C4=O)C(CNC(=O)C(C)=O)N3C(C#N)C(C2)N1C (stereo not drawn)	-8.1%	44.1	9.2µM*	0.581µM*	-2.4%	-33.9%
COc1ccc(/C=N/NC(=O)c2cc(C(C)(C)C)[nH]n2)cc1COc1ccc(F)cc1F	7.1%	-9.7	?	20.6µM*	-0.8%	5.3%
S=c1sc2c(s1)SC1c3ccccc3CC1S2 (stereo not drawn)	·	-11.4	·	·	·	15.8µM*

From PubChem BioAssay
